# Laboratory results from PubChem BioAssay (NCI).
# Compounds without any hit were thinned out: in the full panel of roughly 83,000, 20% have a hit.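 Results are percent growth after 48 hours of single-concentration exposure. 100 means growth as in untreated cells, lower positive values show inhibition; negative values down to -100 show cell death.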 Values without a mark were called inactive. Calls of active or inactive are those of the source. The calls were made as follows: active = growth percent below 10; inactive = the rest.
# System: BT-549 breast
# Assay: NCI-60 one-dose screen, 48 h (100 = growth as untreated, 0 = no growth, -100 = all killed)
# Conditions: 10 µM unless noted
row,SMILES,growth
1,COc1ccc2nc3cc(Cl)ccc3c(N3CCN(c4ccnc(N5CCN(C)CC5)n4)CC3)c2c1,55.5%
2,Cc1cccc(NC(=O)c2sc3nc4c(cc3c2N)C(=O)CCC4)c1,41.6%
3,C=C1CCC2C3(C)COC(c4cccc(Cl)c4)OC3CCC2(C)C1/C=C/C1=CCOC1=O (stereo unspecified),55.9%
4,COC(=O)[C@H](C(C)C)n1c(=O)c2cc(OC)c(OC)cc2c2cnc3[nH]ccc3c21,21.2%
5,O=C(/C=C/c1cc2ccccc2[nH]c1=O)/C=C/c1cc2ccccc2[nH]c1=O,-45.5% (active)
6,CC1=C(NCCN2CCCC2)C(=O)c2c(OCc3cccc(Cl)c3)cccc2C1=O,14.5%
7,Cn1c2ccccc2c2c3c(c4c5ccccc5[nH]c4c21)C(=O)N(N)C3=O,46.6%
8,C/C=C/C(N)=O,99.7%
9,CN1CCN(Cc2ccc(NC(=O)c3[nH]ncc3Nc3ncnc4c3CCC4)cc2)CC1,-7.15% (active)
10,COc1cc(OC)c(/C=C/c2cc[n+](C)c3ccccc23)c(OC)c1,24%
11,Clc1cccc(Nc2nc(Nc3cnc4ccccc4c3)c3[nH]cnc3n2)c1,73.7%
12,Oc1ccccc1/C=N/Nc1ccc2ccccc2n1,66.8%
13,COc1ccc(/C=C2\N=C3Sc4cc(Cl)ccc4C(=O)N3C2=O)cc1,114%
14,Cc1cc(N/N=C/c2nc(-c3ccc(Cl)cc3)oc2C)c2cc(Cl)ccc2n1,91.2%
15,NS(=O)(=O)c1ccc(Nc2nc3n[nH]c(Nc4ccccc4)c3c(=O)[nH]2)cc1,99.1%
16,O=C(Nc1ccc(Nc2cc(Nc3ccccc3)ncn2)cc1)Nc1cc(C(F)(F)F)ccc1F,85.3%
17,Nc1cccc(-c2nc3sccn3c2-c2ccnc(NCCCNS(=O)(=O)c3ccc(C(F)(F)F)cc3)n2)c1,0.811% (active)
18,O=C(Nc1ccc(F)cc1)Nc1ccc(CCO)cc1,108%
19,COc1ccc(CCN2CCCn3c2nc2ccccc2c3=O)cc1,29.5%

row,SMILES,growth
1,CCOC(=O)/C=C/C(=O)[C@H](CC(C)C)NC(=O)[C@H](Cc1ccccc1)NC(=O)OCc1ccccc1,69.2%
2,Cn1c2c(Cl)c(Cl)ccc2c2ccn3c(=O)c4ccccc4nc3c21,86.4%
3,C[C@@H]1CC[C@@H]2[C@@H]1[C@H](OC(=O)/C=C/c1ccccc1)[C@]1(C3CCCCC3)C[C@@H](OC(=O)CO)[C@@]2(C)O1,0.688% (active)
4,CC#Cc1nc2ccccc2c(=O)[nH]1,20.4%
5,CCCCN(CC)CCCCCCCCCCN1CCCc2cc(OC)ccc21,89.3%
6,CC[C@H](Nc1nc(N)nc(C)c1C#N)c1nc2cccc(NCc3ccc(C(=O)NO)cc3)c2c(=O)n1-c1ccccc1,20.9%
7,OC(c1cccc(C(F)(F)F)c1)c1cnccc1NC1CCCCCC1 (stereo unspecified),71.4%
8,CC(=O)Nc1ccc2c(c1)c(NC(C)=O)nn2C(=O)Nc1ccc(Cc2ccccc2)cc1,43%
9,COc1cc(/C=N/N(C)C)ccc1O,105%
10,CCC(c1ccccc1)C(CC)c1ccc(O)c(O)c1 (stereo unspecified),110%
11,COc1cc(C2CC(=O)c3c(C)nn(-c4nc5ccccc5[nH]4)c3C2)cc(OC)c1OC (stereo unspecified),77.7%
12,COc1ccc(S(=O)(=O)NCCCNc2cc(-c3c(-c4cccc(OC)c4)nc4sccn34)ccn2)cc1,45.1%
13,COc1cccc(-c2cn3c(ccc4ccccc43)n2)c1,37.8%
14,COC(=S)SCN(CSC(=S)OC)c1ccc(Cl)cc1,65.8%
15,COc1nc2c(cc1S(=O)(=O)c1ccccc1)CCc1c-2cnn1-c1ccc(Cl)cc1,109%
16,O=c1ccc2cc3ccccc3cc2[nH]1,108%
17,COc1cnc2c(c1)C(=O)c1c-2n(CCCN2CCNCC2)c(=O)c2cc([N+](=O)[O-])ccc12,21.7%
18,CC1=N/C(=C\c2cccc(Br)c2)C(=O)O1,109%
19,O=C(Nc1nc(-c2ccccc2)cc(-c2ccc(Cl)cc2)n1)c1ccncc1,101%

# System: MDA-MB-435 melanoma
# Assay: as above
# Conditions: 10 µM unless noted
row,SMILES,growth
1,COc1ccc2nc3cc(Cl)ccc3c(N3CCN(c4ccnc(N5CCN(C)CC5)n4)CC3)c2c1,66.5%
2,Cc1cccc(NC(=O)c2sc3nc4c(cc3c2N)C(=O)CCC4)c1,-52.8% (active)
3,C=C1CCC2C3(C)COC(c4cccc(Cl)c4)OC3CCC2(C)C1/C=C/C1=CCOC1=O (stereo unspecified),79.4%
4,COC(=O)[C@H](C(C)C)n1c(=O)c2cc(OC)c(OC)cc2c2cnc3[nH]ccc3c21,75.1%
5,O=C(/C=C/c1cc2ccccc2[nH]c1=O)/C=C/c1cc2ccccc2[nH]c1=O,-41.6% (active)
6,CC1=C(NCCN2CCCC2)C(=O)c2c(OCc3cccc(Cl)c3)cccc2C1=O,61.8%
7,Cn1c2ccccc2c2c3c(c4c5ccccc5[nH]c4c21)C(=O)N(N)C3=O,57.9%
8,C/C=C/C(N)=O,96.4%
9,CN1CCN(Cc2ccc(NC(=O)c3[nH]ncc3Nc3ncnc4c3CCC4)cc2)CC1,29.6%
10,COc1cc(OC)c(/C=C/c2cc[n+](C)c3ccccc23)c(OC)c1,4.33% (active)
11,Clc1cccc(Nc2nc(Nc3cnc4ccccc4c3)c3[nH]cnc3n2)c1,84.4%
12,Oc1ccccc1/C=N/Nc1ccc2ccccc2n1,65.2%
13,COc1ccc(/C=C2\N=C3Sc4cc(Cl)ccc4C(=O)N3C2=O)cc1,102%
14,Cc1cc(N/N=C/c2nc(-c3ccc(Cl)cc3)oc2C)c2cc(Cl)ccc2n1,-29.7% (active)
15,NS(=O)(=O)c1ccc(Nc2nc3n[nH]c(Nc4ccccc4)c3c(=O)[nH]2)cc1,103%
16,O=C(Nc1ccc(Nc2cc(Nc3ccccc3)ncn2)cc1)Nc1cc(C(F)(F)F)ccc1F,75.8%
17,Nc1cccc(-c2nc3sccn3c2-c2ccnc(NCCCNS(=O)(=O)c3ccc(C(F)(F)F)cc3)n2)c1,-14.8% (active)
18,O=C(Nc1ccc(F)cc1)Nc1ccc(CCO)cc1,97.4%
19,COc1ccc(CCN2CCCn3c2nc2ccccc2c3=O)cc1,-15.2% (active)

row,SMILES,growth
1,CCOC(=O)/C=C/C(=O)[C@H](CC(C)C)NC(=O)[C@H](Cc1ccccc1)NC(=O)OCc1ccccc1,75.8%
2,Cn1c2c(Cl)c(Cl)ccc2c2ccn3c(=O)c4ccccc4nc3c21,98.3%
3,C[C@@H]1CC[C@@H]2[C@@H]1[C@H](OC(=O)/C=C/c1ccccc1)[C@]1(C3CCCCC3)C[C@@H](OC(=O)CO)[C@@]2(C)O1,87.9%
4,CC#Cc1nc2ccccc2c(=O)[nH]1,25.6%
5,CCCCN(CC)CCCCCCCCCCN1CCCc2cc(OC)ccc21,14.5%
6,CC[C@H](Nc1nc(N)nc(C)c1C#N)c1nc2cccc(NCc3ccc(C(=O)NO)cc3)c2c(=O)n1-c1ccccc1,-1.57% (active)
7,OC(c1cccc(C(F)(F)F)c1)c1cnccc1NC1CCCCCC1 (stereo unspecified),32.6%
8,CC(=O)Nc1ccc2c(c1)c(NC(C)=O)nn2C(=O)Nc1ccc(Cc2ccccc2)cc1,82.2%
9,COc1cc(/C=N/N(C)C)ccc1O,106%
10,CCC(c1ccccc1)C(CC)c1ccc(O)c(O)c1 (stereo unspecified),95%
11,COc1cc(C2CC(=O)c3c(C)nn(-c4nc5ccccc5[nH]4)c3C2)cc(OC)c1OC (stereo unspecified),99.8%
12,COc1ccc(S(=O)(=O)NCCCNc2cc(-c3c(-c4cccc(OC)c4)nc4sccn34)ccn2)cc1,44.4%
13,COc1cccc(-c2cn3c(ccc4ccccc43)n2)c1,-25.6% (active)
14,COC(=S)SCN(CSC(=S)OC)c1ccc(Cl)cc1,95.3%
15,COc1nc2c(cc1S(=O)(=O)c1ccccc1)CCc1c-2cnn1-c1ccc(Cl)cc1,90.8%
16,O=c1ccc2cc3ccccc3cc2[nH]1,92.3%
17,COc1cnc2c(c1)C(=O)c1c-2n(CCCN2CCNCC2)c(=O)c2cc([N+](=O)[O-])ccc12,-92% (active)
18,CC1=N/C(=C\c2cccc(Br)c2)C(=O)O1,107%
19,O=C(Nc1nc(-c2ccccc2)cc(-c2ccc(Cl)cc2)n1)c1ccncc1,96.8%
